Source: PubChem (National Center for Advancing Translational Sciences (NCATS))
NS1 inh – inhibitors of influenza NS1 protein function; actives 0.4% (n = 270,000); AID 2326; Potency, µM (series often up to 46.1 µM), inactives show at the top dose activity, positive = more growth; calls by dose curve; further: actives are rising curves; nearly all actives have a fitted effect of over 50% in size
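Growth recovery, yeast-based: influenza A NS1 expressed in S. cerevisiae causes slow growth, and suppressors are detected by OD600. The parent strain without NS1 is used as positive control.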
TbPYK inhibitor – T. brucei pyruvate kinase inhibition | Q57TT1 | TbPYK enzyme, Kinase-Glo Plus ATP luminescence, 45 min | Potency, µM (series often up to 76.8 µM), inactives show at the top dose activity, negative = inhibition, most hits filed as inhibitors | actives 0.12% (n = 410,000) | AID 624173; further: on the % scale 0 is the no-effect control and ±100 the full control effect; nearly all actives have a fitted effect of over 50% in size
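TbPYK + substrate in 50 mM TEA pH 7.2, 100 mM KCl, 10 mM MgCl2, 0.05% BSA, 0.01% Tween-20; cpd pinned; ADP 130 uM final; 45 min RT; Kinase-Glo Plus 10 min; luminescence endpoint.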
Sm TGR block – blocks Schistosoma mansoni thioredoxin glutathione reductase; Q962Y6; actives 3% (n = 360,000); purified TGR, DTNB reduction, TNB absorbance 405 nm; AID 485364; Potency, µM (doses to about 114 µM), inactives show at the top dose activity change, negative = inhibition, usual class: inhibitors; further: on the % scale 0 is the no-effect control and ±100 the full control effect; nearly all actives have a fitted effect of over 60% in size
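First, TGR (20 nM dispensed) and NADPH were mixed with compound. Second, a 15 min room-temperature incubation followed. Third, further NADPH and then DTNB were added to start the reaction. Finally, TNB absorbance was monitored kinetically.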
RE007 growth inh – less growth of the S. pombe RE007 Vpr strain; AID 651644; S. pombe RE007 Vpr strain, BacTiter-Glo ATP luminescence, 24 h; actives 0.21% (n = 360,000); Potency, µM (doses to about 92.2 µM), inactives show top-dose activity change, negative = less growth, actives largely listed as inhibitors; active means well fitted falling curve with a large enough effect; inconclusive means small, poorly fitted or top-dose-only effect; inactive means no such curve, though single readings can be large or run the other way; further: on the % scale 0 is the no-effect control and ±100 the full control effect; nearly all actives have a fitted effect of over 50% in size
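Fission yeast strain RE007, carrying one chromosomally integrated HIV-1 vpr copy, was seeded at OD 0.01 in PMG+AL medium with 23 nL pinned compound. After 24 h at 30 °C and 99% humidity, viability was read by BacTiter-Glo luminescence.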
Giardia FBPA inh – Giardia lamblia aldolase inhibition; Potency, µM (doses to about 59.6 µM), for inactives: at the top dose activity, negative = inhibition, usual class: inhibitors; purified Giardia FBPA; actives 0.71% (n = 290,000); A8B2U2; further: on the % scale 0 is the no-effect control and ±100 the full control effect; nearly all actives have a fitted effect of over 55% in size
Target sequence (A8B2U2 whole entry, looked up): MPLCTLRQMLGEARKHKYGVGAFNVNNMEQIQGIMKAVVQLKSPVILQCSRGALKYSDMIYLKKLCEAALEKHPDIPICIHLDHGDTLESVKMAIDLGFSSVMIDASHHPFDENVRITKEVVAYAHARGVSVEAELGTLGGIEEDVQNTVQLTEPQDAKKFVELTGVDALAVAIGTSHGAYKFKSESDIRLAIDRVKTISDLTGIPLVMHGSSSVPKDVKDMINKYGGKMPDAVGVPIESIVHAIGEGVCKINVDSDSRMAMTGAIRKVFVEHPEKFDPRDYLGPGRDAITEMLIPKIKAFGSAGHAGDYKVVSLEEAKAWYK
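40 nM FBPA preincubated 10 min at RT with compound (up to 57.5 uM final), then substrate plus GAPDH/TPI/NAD/arsenate coupling and diaphorase/resazurin added. Fluorescence read after 20 min at RT, 525/598 nm.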
LmPK inhibitor – LmPK (Leishmania mexicana) enzyme inhibition; Q27686; purified LmPK, Kinase-Glo ATP luminescence, 1 h; Potency, µM (highest dose often 57.5 µM), for the others: at the highest dose activity change, negative = inhibition, usual class: inhibitors; actives 0.37% (n = 290,000); further: on the % scale 0 is the no-effect control and ±100 the full control effect
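Purified LmPK (0.1 nM) with 0.5 mM PEP and 0.1 mM ADP in imidazole buffer pH 7.2 with MgCl2/KCl, 1 h at room temperature. ATP formed was read by luciferase luminescence and normalized to no-enzyme and uninhibited controls.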
Active calls of the source: *; ? = inconclusive; nt = no result shown; [ ] = dose if it differs, or a comment. Rows were chosen to be rich in hits. Some 3.5% of all compounds tested hit in one or more screens of this group. Unless noted, the call rests on the fitted dose curve; in most records, active means well fitted curve in the direction sought with a large enough effect; inconclusive means small, poorly fitted or top-dose-only effect, or another doubt; inactive means no such curve, though single readings can be large; an effect the other way counts as inactive or inconclusive. Potency means the concentration at half of the fitted maximal effect.

SMILES	NS1 inh	TbPYK inhibitor	Sm TGR block	RE007 growth inh	Giardia FBPA inh	LmPK inhibitor
Cc1ccc(N2C(=O)NC(=O)/C(=C\c3ccoc3)C2=O)cc1	nt	?	-9.9%	1.6%	-5.1%	4.3%
COC(=O)Cc1[nH]n(-c2ccccc2)c(=O)c1C(C)=Nc1ccccc1	nt	6.3%	1.4%	-3.2%	-18.2%	1.5%
O=C1CN(/N=C\c2ccc([N+](=O)[O-])o2)C(=O)N1	nt	nt	nt	nt	-24.0%[21.7 µM]	nt
CCCC12CN3CC(C)(CN(C1)C3c1ccc(OCc3ccccc3)cc1)C2=O (stereo not drawn)	nt	2.0%	-1.6%	nt	nt	nt
CCOC(=O)C1=C(C)N(c2ccc(C)c(C)c2)C(=O)/C1=C\c1ccco1	7.9%	-3.1%	0.0%	14.4%	10.9%	0.1%
CO[C@H]1C[C@@H]2CC[C@@H](C)[C@@](O)(O2)C(=O)C(=O)N2CCCC[C@H]2C(=O)OC([C@H](C)C[C@@H]2CC[C@@H](O)[C@H](OC)C2)CC(=O)[C@H](C)/C=C(\C)[C@@H](O)[C@@H](OC)C(=O)[C@H](C)C[C@H](C)/C=C/C=C/C=C/1C (stereo partly drawn)	nt	nt	nt	nt	-15.9%	nt
Cc1c(C(=O)Nc2ccc(F)c(Cl)c2)sc2nc3n(c(=O)c12)CCC3	nt	-8.6%	3.9%	nt	nt	nt
O=C(NC(NNc1ccc([N+](=O)[O-])cc1)(C(F)(F)F)C(F)(F)F)c1ccc(F)cc1	-21.2%	4.5%	31.6µM*	-10.2%	-10.5%	-0.9%
COc1cccc(-c2nn(C)c3sc(C(=O)NCc4ccc(C)o4)cc23)c1	-3.7%	-0.9%	8.91µM*	-12.6%	-13.4%	-2.4%
Cc1cccc(Cn2ncc(Cl)c(Cl)c2=O)c1	-43.4%	0.2%	0.0%	-27.2%	-0.9%	0.5%
CC(=O)Nc1ccc2c(c1)Cc1ccc(Cl)cc1-2	nt	4.1%	nt	-8.1%	nt	nt
CCOC(=O)c1cc(-c2ccc(C)o2)nn1CCC#N	2.8%	-8.9%	17.8µM*	0.7%	7.8%	1.9%
COc1ccc(N=CC2=C(O)c3ccccc3C2=O)cc1	-2.8%	-19.8%	2.5%	16.1%	2.0%	3.16µM*
Oc1c(CN2CCCCC2)cc(COCc2ccccc2)c2cccnc12	-84.0%	-8.8%	35.5µM*	?	4.9%	6.2%
COc1ccc(C(=O)Nc2cc(C(=O)c3ccccc3)c(C)oc2=O)cc1	-222.3%	-24.3%	6.31µM*	11.2µM*	-16.4%	2.6%
Cc1cccc(C(=O)n2nc(-c3ccco3)nc2NCc2ccccc2)c1	nt	-5.1%	35.5µM*	nt	nt	nt
CCn1c(C)c(CS(=O)(=O)c2ccccc2)[nH]c1=O	-1.8%	-28.6%	0.0282µM*	-1.6%	1.3%	9.3%
Cn1c(=O)c(=O)n(C)c2cc(N3CCOCC3)c(NS(=O)(=O)c3ccc(Br)cc3)cc21	4.3%	-11.9%	25.1µM*	0.8%	?	-4.0%
COc1ccc(Cl)cc1-c1n[nH]c(=S)n1Cc1ccccc1	?	?	0.3%	-9.2%	22.1%	?
CCC(=O)N1CCc2cc(S(=O)(=O)NCCC(=O)NCc3ccc(C)cc3)ccc21	nt	-4.7%	4.4%	nt	nt	nt
O=[N+]([O-])c1cc(C(F)(F)F)ccc1N1CCCNCC1	-1.2%	-2.8%	28.2µM*	-0.4%	0.9%	-3.6%
Cn1c(O)c(/C=N/NC(=O)c2ccncc2)c(=O)[nH]c1=S	1.0%	-29.9%	-25.7%	40.2%	0.4%	1.1%
COc1ccc(OC)c(S(=O)(=O)Nc2cc3c(cc2N2CCCC2)n(C)c(=O)c(=O)n3C)c1	7.5%	?	31.6µM*	-2.7%	?	-2.2%
CC1Oc2cc3c(-c4c(O)cc(O)c5c(O)c6c(cc45)OC(C)C(C)C6=O)c(O)cc(O)c3c(O)c2C(=O)C1C (stereo not drawn)	17.7%	-3.7%	31.6µM*	-15.6%	?	-6.0%
S=c1[nH]nc(CSCc2ccccc2Cl)n1-c1ccccc1	-62.0%	nt	0.0%	6.3%[3.69 µM]	8.9%	12.6µM*
SMILES	NS1 inh	TbPYK inhibitor	Sm TGR block	RE007 growth inh	Giardia FBPA inh	LmPK inhibitor
O=C(Nc1ccc(NC(=O)C2CC2)nc1)c1ccccn1	-23.8%	-26.9%	1.0%	-14.3%	-23.9%	14.1µM*
Cc1ccc2c(c1)CC1(CN2C)C(=O)NC(=O)N(C(C)C)C1=O (stereo not drawn)	-1.2%	1.9%	?	1.9%	?	1.6%
Cc1ccc(CN2CCN(/N=C/c3ccc(O)c(O)c3)CC2)cc1	25.0%	?	31.6µM*	-8.3%	-7.4%	-26.6%
COc1cc(NS(=O)(=O)c2ccc(NC(=S)NC(=O)c3sc4ccccc4c3Cl)cc2)ncn1	1.2%	-11.3%	3.1%	3.2%	-15.9%	-2.1%
Cc1cccc(-c2nc(CS(=O)CC(=O)N3CC(C)CC(C)C3)c(C)o2)c1 (stereo not drawn)	-6.7%	-1.7%	35.5µM*	1.4%	9.9%	-5.2%
CCCCN1C(=O)/C(=C/c2ccc(N3CCCCCC3)cc2)C(=O)NC1=S	1.5%	nt	?	nt	5.5%	-6.7%
COc1ccccc1CNc1nc(-c2ccco2)nn1C(=O)c1ccccc1[N+](=O)[O-]	nt	-9.0%	89.1µM*	nt	nt	nt
CCOc1ccc(N2C(=O)CC(Sc3ccccc3C(=O)O)C2=O)c([N+](=O)[O-])c1 (stereo not drawn)	nt	-15.2%	17.8µM*	?	11.5%	-1.5%
O=C(NCC1OCCc2ccccc21)c1ccco1 (stereo not drawn)	-19.5%	-9.0%	31.6µM*	-1.2%	-22.0%	5.3%
O=C(N/C(=C\c1ccco1)C(=O)N1CCCC1CO)c1ccccc1 (stereo not drawn)	5.8%	8.2%	35.5µM*	-5.4%	1.6%	-0.3%
CC1=C(C(=O)Nc2ccc(C)cc2C)C(c2ccccc2[N+](=O)[O-])n2ncc(C(=O)Nc3ccccc3)c2N1 (stereo not drawn)	nt	-24.9%	-15.4%	nt	nt	nt
O=C(OCC(=O)N1CCN(c2ccccc2)CC1)c1ccc2ccccc2n1	-14.8%	-5.8%	44.7µM*	-19.8%	1.6%	-1.1%
Fc1cccc(NC(=S)Nc2ccc(Br)cc2)c1	-39.3%	4.4%	20µM*	7.2%	-4.3%	-0.7%
COc1ccc(C2=NN(C(=O)CCC(=O)O)C(c3ccc(OC)c(OC)c3)C2)cc1 (stereo not drawn)	26.9%	4.4%	22.4µM*	17.8%	11.8%	2.0%
O=C(OCC(=O)N1CCN(C(=O)c2ccco2)CC1)c1cc(S(=O)(=O)Nc2ccc(Cl)cc2)ccc1O	-23.1%	3.9%	44.7µM*	-3.7%	11.8%	12.9%
CC(=O)Nc1ccc2c(c1)CCCC2=O	-4.1%	0.3%	31.6µM*	-12.0%	-16.2%	-3.9%
O=C(CC1(O)C(=O)N(CCc2ccccc2)c2ccc(Br)cc21)c1ccccc1O (stereo not drawn)	nt	-4.3%	-1.9%	nt	nt	nt
CC(C)CO/N=C1/C[C@@H](O)[C@@H](O)[C@@H]2[C@@H]3C(=O)N(C4CCCCC4)C(=O)[C@H]3CC[C@@H]12	nt	nt	nt	nt	-0.5%[12.9 µM]	nt
C=CCn1c(COc2cccc3cccnc23)nnc1SCC(=O)O	-6.1%	-10.3%	-4.8%	-14.7%	?	-8.9%
